# Bioassay records: PubChem BioAssay, National Center for Advancing Translational Sciences (NCATS)
# RORgamma inh – qHTS for inhibitors of ROR gamma transcriptional activity; Drosophila S2 Gal4-RORgamma UAS-luciferase reporter, 20 h; Potency, µM (highest dose often 53.6 µM), for the others: top-dose activity change, negative = inhibition, most hits filed as inhibitors; AID 2551, 2010; 310,000 tested, 5.4% active; Nuclear receptor ROR-gamma (Mus musculus), P51450; also: % is scaled to controls: 0 for no effect and ±100 for the full control effect; nearly all actives have a fitted effect of over 60% in size
#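 Drosophila S2 cells stably expressing Gal4-DBD/mouse RORγ fusion under metallothionein promoter plus UAS-luciferase; compound 1 h, then 700 uM CuSO4 induction for 20 h at ambient temperature; inhibition read as reduced luminescence.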
# PINK1 expr mod – A Quantitative High throughput Screen to Identify Chemical Modulators of PINK1 Expression; AID 624263, 2012; Potency, µM (top dose mostly 76.6 µM), for the others: at the highest dose activation (PINK1 increase), usual class: activators; PINK1 immunofluorescence, high-content cytometry, 24 h; 410,000 tested, 0.2% active; active = well fitted activation curve with a large enough effect; inconclusive = small, poorly fitted or top-dose-only effect; cell line not stated here; also: % of control where 0% means no effect; nearly all actives have a fitted effect of over 65% in size
#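 A stable cell line was treated with compounds at 5 concentrations for 24 hours, with CCCP as control. PINK1 levels and mitochondrial localization were measured by immunofluorescence with mitochondrial, cell and nuclear markers after fixation, read by laser-scanning cytometry.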
# Gal4-VP16 FLuc – VP16 counterscreen qHTS for inhibitors of ROR gamma transcriptional activity; AID 2546, 2010; Potency, µM (top dose mostly 53.6 µM), for inactives: at the top dose activity, negative = inhibition, actives largely listed as inhibitors; Drosophila S2 Gal4-VP16 UAS-luciferase, luminescence, 20 h; 310,000 tested, 3.5% active;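 also: Gal4-VP16 expression switched on by copper sulfate through the metallothionein promoter; % is scaled to controls: 0 for no effect and ±100 for the full control effect; nearly all actives have a fitted effect of over 50% in size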
# ClpP mod – qHTS Assay for Activators of ClpP; ATP-dependent Clp protease proteolytic subunit (Bacillus subtilis (strain 168)), P80244; purified B. subtilis ClpP, FRET peptide cleavage, 20 min; Potency, µM (series often up to 57.5 µM), without a hit: at the top dose activity change, negative = active; 340,000 tested, 1.9% active; active = well fitted falling curve with a large enough effect; inconclusive = small, poorly fitted or top-dose-only effect; inactive = no such curve, though single readings can be large or run the other way; also: the source files actives as falling curves though it sought activators and does not explain the sign; nearly all actives have a fitted effect of over 65% in size
# Target sequence (P80244 whole entry, looked up): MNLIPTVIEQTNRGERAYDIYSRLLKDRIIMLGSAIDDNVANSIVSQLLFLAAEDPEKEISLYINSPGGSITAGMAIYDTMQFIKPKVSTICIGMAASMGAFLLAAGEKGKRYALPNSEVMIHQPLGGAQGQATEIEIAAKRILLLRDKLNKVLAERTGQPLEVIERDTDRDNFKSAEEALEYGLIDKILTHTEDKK
#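 ClpP 10 microg/mL final, pH 8 Tris/KCl buffer with BSA, glycerol, Tween-20; compound pinned in; FRET-FV substrate; RT 20 min; Ex320/Em430; ΔFRET vs ADEP 5.8 microM, DMSO, no enzyme.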
# Sfp inh – qHTS Assay for Inhibitors of Bacillus subtilis Sfp phosphopantetheinyl transferase (PPTase). 310,000 tested, 3.5% active. Potency, µM, without a hit: largest response in the series, negative = inhibition, usual class: inhibitors. AID 1490, 2009. Biochemical Sfp PPTase activity, qHTS. 4'-phosphopantetheinyl transferase ffp (Bacillus subtilis), Q9F4F7;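 also: the enzyme is Sfp with the accession as filed and its product quenches rhodamine fluorescence; 0% = enzyme reaction without inhibitor and -100% = no enzyme wells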
#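 Fluorescence-quenching assay: 15 nM Sfp-PPTase preincubated 15 min at room temperature with compound, then 5 uM rhodamine-CoA and 12.5 uM BHQ-2-labelled YbbR peptide added. Fluorescence (ex 525/em 598 nm) read at start and after 30 min; difference gives rate.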
# Epigenetic reg – Quantitative High-Throughput Screen for Regulators of Epigenetic Control. Potency, µM (highest dose often 53.9 µM), without a hit: top-dose GFP activation, hits mostly activators. murine LDR cells, GFP reporter derepression, 30 h. AID 1865, 2009. 280,000 tested, 0.2% active; also: % of control where 0% means no effect; nearly all actives have a fitted effect of over 60% in size
#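 Derepression of a silenced CMV-GFP reporter in murine LDR cells is scored by enumerating GFP-positive cells with a laser-scanning microplate cytometer after 30 hours of treatment at 37 C.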
# An asterisk follows results filed as active; ? = inconclusive; . = no result given; [ ] = dose if it differs, or a comment. A selection: hits, their analogues and other compounds. The true share with any hit is near 8.1%. Unless noted, calls follow the shape of the dose curve; as a rule, active = well fitted curve in the direction sought with a large enough effect; inconclusive = small, poorly fitted or top-dose-only effect, or another doubt; inactive = no such curve, though single readings can be large; an effect the other way counts as inactive or inconclusive. Potency is read from the fitted curve at half-maximal effect.
SMILES,RORgamma inh,PINK1 expr mod,Gal4-VP16 FLuc,ClpP mod,Sfp inh,Epigenetic reg
COc1cc2c(cc1OC)C1C(=O)c3ccc4c(c3OC1CO2)C=CC(C)(C)O4 (stereo unspecified),?,.,0.126µM*,.,-18.9%,0.8%
CC(NC(=O)c1cc(COc2ccc3ncccc3c2)on1)c1ccc(F)cc1 (stereo unspecified),?,-0.2%,7.08µM*,-2.8%,15.1%,0.0%
CCc1ccccc1NC(=O)CSc1nnc([C@@H](N)Cc2ccccc2)o1,5.1%,26.9%[38.3 µM],0.6%,0.4%,50.1µM*,0.4%
CCC(=O)c1ccc(OCCSc2ncccn2)cc1,11.2µM*,-1.3%,-6.1%,0.0%,7.6%,1.7%
CCN(CC)c1ccc(C(=S)N2CCN(c3ccccc3)CC2)cc1,12.6µM*,-1.2%,?,-0.3%,?,-1.0%
COc1ccc(NC(=O)c2c(Nc3ccccc3)sc(C(=O)c3ccc(F)cc3)c2N)cc1,-120.3%,?,12.6µM*,0.7%,-17.2%,-3.5%
CCOC(=O)Cn1nc(/C=C/c2ccc(C(C)C)cc2)ccc1=O,?,0.3%,-5.5%,28.2µM*,-12.7%,-1.1%
CSc1ncc(Cl)c(C(=O)Nc2nnc(SC)s2)n1,0.1%,-1.7%,0.9%,-0.7%,3.6%,-1.1%
CCCNc1nc(Nc2ccc([N+](=O)[O-])cc2)nc(N2CCOCC2)n1,.,2.8%,.,2.4%,.,.
COc1ccc(-c2cc(C(F)(F)F)nc(S(C)(=O)=O)n2)cc1,12.6µM*,-1.1%,8.91µM*,-4.5%,-18.5%,-3.1%
Cc1ccc(NC(=O)CSc2nc3ccc(Br)cc3[nH]2)c(C)c1,.,1.8%,.,-1.0%,.,0.4%
O=C(NCc1ccc(F)cc1)c1cc2cccc3c2n1CCS3,.,1.3%,.,4.0%,.,-1.1%
Nc1nc(-c2ccc(F)cc2)cc(C(F)(F)F)n1,-2.1%,4.1%,5.2%,?,18.4%,0.9%
CC1(C)Cc2ccccc2-c2nnnn21,10.3%,-3.4%[38.3 µM],-4.3%,0.5%,2.7%,0.0%
Cc1ccc(C)c(-c2csc(Nc3ncccn3)n2)c1,-17.0%,7.3%,-9.0%,-1.0%,8.4%,.
CCn1c(=S)[nH]c2c(c1=O)C(C)(C)Cc1ccccc1-2,1µM*,1.4%,3.55µM*,-0.4%,16.6%,0.1%
N#Cc1ccsc1NC(=O)c1ccc2ncsc2c1,.,0.2%,.,-2.0%,.,.
Nc1nc(-c2ccccc2)cn1N,3.16µM*,-0.1%,7.08µM*,-0.9%,-5.0%,-1.1%
O=C(Nc1cccc(C(F)(F)F)c1)C1CCCCC1,12.2%,6.5%,-4.0%,-7.7%,-3.4%,0.7%
Cc1oc(C)c2c(=O)ccc3c(c12)OC(N)=C(C#N)C3c1ccccc1 (stereo unspecified),2.3%,?,?,1.2%,-35.1%,3.5%
CC1CC(C)CN(C(=O)c2cc3c(=O)n4ccccc4nc3s2)C1 (stereo unspecified),15.8%,0.7%,5.6%,.,12.5%,.
CCc1ccc(OCC(=O)NCC(c2ccc(Cl)cc2)N2CCOCC2)cc1 (stereo unspecified),.,-0.8%,.,0.2%,.,-1.6%
O=C(Nc1ccc(Br)cc1F)C(NS(=O)(=O)c1cccc2nsnc12)c1ccccc1 (stereo unspecified),.,-0.8%,.,-1.8%,.,0.8%
CCOC(=O)c1cnc(-n2nc(C)cc2C)nc1N1CC(C)OC(C)C1 (stereo unspecified),.,.,.,-0.6%,.,.
Cc1ccc2c(c1)CN(CCNC(=O)c1cccc(Cn3cccn3)c1)CC(C)O2 (stereo unspecified),.,-1.0%,.,.,.,.
COc1ccc(-c2cc(C(=O)N3CCN(c4ncccn4)CC3)c3ccccc3n2)c(OC)c1,-2.2%,0.1%,3.1%,?,-2.0%,-0.9%
